Measurements from PubChem BioAssay AID1851 (National Center for Advancing Translational Sciences (NCATS), 2009).
Where “and” joins values, the source holds several entries; their conditions need not be identical. Equal values may be shown once. The whole screen tested about 16,000 compounds, of which about 4,000 (25%) were called active. About 26% were inconclusive and are not listed. Only a sample is shown. Unmarked numbers belong to inactive results. The call rests on the fitted dose curve; in most records, active means well fitted curve in the direction sought with a large enough effect; inconclusive means small, poorly fitted or top-dose-only effect, or effect the other way; inactive means no such curve, though single readings can be large or run the other way.

Biological target: Cytochrome P450 2C9 (Homo sapiens) (UniProt P11712)
Test: Cytochrome panel assay with activity outcomes
Settings: recombinant CYP, pro-luciferin dealkylation, luminescence, p450-cyp2c9; series mostly up to 57.1 µM; activity, negative = inhibition: at the top concentration
On the % scale 0 is the no-effect control and ±100 the full control effect.

Sequence of Cytochrome P450 2C9 (Homo sapiens) (P11712 whole entry, looked up): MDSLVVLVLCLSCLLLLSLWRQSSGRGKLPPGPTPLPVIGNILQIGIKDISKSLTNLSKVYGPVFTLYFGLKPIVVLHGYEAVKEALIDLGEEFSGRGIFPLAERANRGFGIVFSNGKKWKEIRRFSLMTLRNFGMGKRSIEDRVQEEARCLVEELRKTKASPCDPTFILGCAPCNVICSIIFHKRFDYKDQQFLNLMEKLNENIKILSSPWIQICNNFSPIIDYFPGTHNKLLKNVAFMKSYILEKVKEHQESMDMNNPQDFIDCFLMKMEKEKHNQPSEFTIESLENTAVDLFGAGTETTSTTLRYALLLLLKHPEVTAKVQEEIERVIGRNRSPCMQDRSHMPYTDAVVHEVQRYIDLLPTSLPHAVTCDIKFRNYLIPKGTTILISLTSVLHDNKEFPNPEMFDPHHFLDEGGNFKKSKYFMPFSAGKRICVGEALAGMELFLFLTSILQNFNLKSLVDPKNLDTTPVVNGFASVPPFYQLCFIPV

| Structure (SMILES) | activity, negative = inhibition | AC50 |
| --- | --- | --- |
| C#CCCCO/N=C1/C[C@@H](O)[C@@H](O)[C@@H]2[C@@H]3C(=O)N(C4CCCCC4)C(=O)[C@H]3CC[C@@H]12 | -15% [at 11.4 µM] | – |
| CC(=O)N1CCC[C@@]2(CCN(c3ccncc3)C2)C1 | 0.551% | – |
| CN(Cc1ccccc1)S(=O)(=O)c1ccc(OCC(=O)N2CCOCC2)cc1 | – | 14.1 µM (active) |
| Cc1ccc(NS(=O)(=O)c2cc(C(=O)NCc3ccccn3)ccc2Cl)cc1 | – | 17.8 µM (active) |
| Cn1cccc1C(=O)N1CCC[C@@]2(CCN(c3ccccc3)C2)C1 | -11.1% | – |
| CCOC(=O)Nc1ccc2c(c1)N(C(=O)CCN1CCN(C)CC1)c1ccccc1S2 | 2.16% | – |
| COc1ccc(Oc2ncc3ncc(=O)n(C)c3n2)cc1 | -23.5% | – |
| COc1ncc2nc(-c3ccc(Cl)cc3)c(=O)n(-c3ccccc3)c2n1 | -18.4% | – |
| CCOc1ccc(C(F)(F)F)cc1NC(=O)c1ccc(OC)c([N+](=O)[O-])c1 | -25.1% | – |
| Cc1cc(C)c(S(C)(=O)=O)c(Oc2ccc(C(C)(C)C)cc2)n1 | – | 7.08 µM (active) |
| CC(/C=N/n1c(-c2cccnc2)n[nH]c1=S)=C\c1ccccc1 | – | 10 µM (active) |
| O=C(COC(=O)COc1ccccc1)Nc1ccc(OC(F)(F)F)cc1 | – | inactive |
| Cn1c(=O)c2[nH]c(CCS)nc2n(C)c1=O | 10.4% [at 11.4 µM] | – |
| C=CCn1c(Cc2c[nH]c3ccccc23)nnc1SCC(=O)NCc1ccccc1 | – | 14.1 µM (active) |
| O=C(Nc1cccc2nsnc12)c1ccc(-c2cccc(Cl)c2)o1 | -23.8% | – |
| O=C1CCCC=C1[C@@H](O)C1CCCCC1 | 14.2% [at 11.4 µM] | – |
| Cn1c2c(c(=O)n(C)c1=O)C1(C(=O)Nc3ccccc31)C(C#N)=C(N)O2 (stereo not given) | -25.5% | – |
| COc1ccccc1-c1nc(NCc2cnc(C)cn2)c2ccccc2n1 | 16.4% [at 2.29 µM] | – |
| C/C(CC(=O)Nc1cc(C)ccn1)=N\NC(=O)COc1cccc(C)c1 | -22% | – |
| CN(C)/C=C/C(=O)c1ccc(Cl)cc1 | -21.1% | – |
| CCNc1ncc2nc(-c3ccc(F)cc3)c(=O)n(C)c2n1 | -2.41% | – |
| COc1ccc(-c2cc(C(=O)O)c3c(C)nn(-c4ccccn4)c3n2)cc1 | 1.9% | – |
| NNS(=O)(=O)c1cc(C(=O)O)cc(C(=O)O)c1 | -5.43% [at 11.4 µM] | – |

| Structure (SMILES) | activity, negative = inhibition | AC50 |
| --- | --- | --- |
| CC(=O)C[C@H](c1ccc([N+](=O)[O-])cc1)c1c(O)c2ccccc2oc1=O | – | 0.631 µM (active) |
| O=c1nc(N2CCOCC2)ccn1-c1nc(-c2ccccc2)oc1-c1ccccc1 | – | 4.47 µM (active) |
| COc1cc(NC(=O)Cc2c(C(=O)O)[nH]c3ccccc23)cc(OC)c1OC | – | 12.6 µM (active) |
| COc1cccc(NC(=S)NNC(=O)C(C)n2nc(C)c([N+](=O)[O-])c2C)c1 (stereo not given) | – | 5.01 µM (active) |
| CCN1/C(=C/c2ccc3cccc(C)c3[n+]2CC)Sc2ccccc21 | -24.6% | – |
| Cc1cc(-c2n[nH]c(=S)o2)c(C)n1-c1ccccc1 | – | 12.6 µM (active) |
| CN(C)c1ccc(N=Nc2cccc3ccoc23)cc1 | 18.2% [at 11.4 µM] | – |
| c1cncc(-c2cc(NCc3cccs3)ncn2)c1 | -6.08% [at 2.29 µM] | – |
| CCCCOc1ccc(S(=O)(=O)Nc2cccnc2)cc1 | – | 1.26 µM (active) |
| O=C(NCCCc1ccccc1)c1cccs1 | – | 15.8 µM (active) |
| Nc1ccccc1C(=O)/C=C\c1ccc2c(c1)OCO2 | -29.2% [at 11.4 µM] | – |
| O=C(Cc1ccc(-n2c(=O)[nH]c3ccccc3c2=O)cc1)N1CCN(c2cccc(Cl)c2)CC1 | – | 3.55 µM (active) |
| CS(=O)(=O)Nc1cccc(-c2nc(Nc3ccc(F)cc3)c3ccccc3n2)c1 | -24.2% [at 2.29 µM] | – |
| O=C(O)[C@@H](O)[C@@H](O)[C@H](O)[C@H](O)CO | 0.915% [at 11.4 µM] | – |
| N#Cc1c(-c2ccccc2)nc(-c2ccccc2)[nH]c1=O | – | 0.316 µM (active) |
| Cc1ccc(-c2nnc(C)c(N3CC(C)OC(C)C3)n2)cc1 (stereo not given) | – | 17.8 µM (active) |
| CC(C)(C)NC(=O)COC(=O)c1cncc(Br)c1 | -9.05% | – |
| O=C(Nc1cccc(F)c1)/C(=C\c1ccco1)NC(=O)c1cccs1 | – | 31.6 µM (active) |
| CN(C)c1ncc2ncc(=O)n(Cc3ccc(F)cc3)c2n1 | – | 10 µM (active) |
| Cc1cc(C)n(-c2nc3ccccc3c(=O)n2OCc2ccc(Cl)cc2)n1 | – | 5.62 µM (active) |
| Oc1c(Br)cc(CN(Cc2cc(Br)c(O)c(Br)c2)C2CCCCC2)cc1Br | – | 2.51 µM (active) |
| Cc1c(Cl)c([N+](=O)[O-])nn1Cc1ccc(C(=O)N/N=C\c2cccc(Br)c2)o1 | – | 5.62 µM (active) |
| CC(C)(C)c1ccc(OCC(=O)NNC(=O)Cc2cccs2)cc1 | 28.7% | – |

| Structure (SMILES) | activity, negative = inhibition | AC50 |
| --- | --- | --- |
| O=S(=O)(c1ccccc1S(=O)(=O)N1CCCCC1)N1CCCCC1 | – | 28.2 µM (active) |
| CNc1ncncc1-c1ccc(C(=O)N(C)C)cc1 | -6.73% [at 2.29 µM] | – |
| COc1ccc(OC)c(C2N(c3cc(C)on3)C(=O)C3CCCN32)c1 (stereo not given) | -0.725% | – |
| CN1CCCC1CCNC1C2CC3CC(C2)CC1C3 (stereo not given) | 29.2% | – |
| CN1CCCC2(CCN(C(=O)c3cccn3C)CC2)C1 | 9.11% | – |
| O=C(O)CCNc1ccccc1C(=O)O | 14.2% [at 11.4 µM] | – |
| O=c1c2ccccc2nc(SCc2ccccc2Cl)n1Cc1ccccc1 | – | 1.26 µM (active) |
| Cc1ccccc1-c1nc(-n2ccnc2)c2ccccc2n1 | -7.55% [at 2.29 µM] | – |
| Cc1cc(O)c(C(C)C)cc1C1(c2cc(C(C)C)c(O)cc2C)OC(=O)c2ccccc21 | – | 0.316 µM (active) |
| COC(=O)c1sccc1NC(=O)c1cc(-c2cc(C)ccc2C)nc2ccccc12 | -53% | – |
| O=C(c1sc2ccccc2c1Cl)N(Cc1ccccc1)C1CCS(=O)(=O)C1 (stereo not given) | – | 3.98 µM (active) |
| O=C(Nc1ccccc1)c1ccccc1CC[N+](=O)[O-] | -19.1% | – |
| O=C1C(=O)N(Cc2ccc(Cl)c(Cl)c2)c2ccccc21 | 1% | – |
| c1cn(-c2ccnc(-c3ccc4c(c3)OCO4)n2)cn1 | 4.3% [at 2.29 µM] | – |
| Cn1c(=O)c(-c2ccccc2)nc2cncnc21 | 5.36% | – |
| O=C(Cn1c(C(F)(F)F)nc2ccccc21)c1ccccc1 | – | 10 µM (active) |
| CN1CCCN([C@@H](c2ccccc2)c2ccc(Cl)cc2)CC1 | 0.463% [at 25.6 µM] | – |
| COc1ccc(NC(=O)N2CC3(CCN(C(=O)c4cccn4C)CC3)C2)cc1 | -6.72% | – |
| Cc1ccc(C)c(N/C(N)=N/c2nc(C)cc(C)n2)c1 | -4.26% | – |
| NC1=NC2(CCCCCC2)n2c(nc3ccccc32)N1 | -11.5% | – |
| COc1ccc2c(c1)-c1ccccc1S(=O)(=O)N2C | – | 14.1 µM (active) |
| Cc1n[nH]c(=O)n1-c1cccc(C(F)(F)F)c1 | -26.8% | – |
| COc1cc(NC(=S)Nc2ccc(S(=O)(=O)N3CCOCC3)cc2)cc(OC)c1OC | – | 15.8 µM (active) |

| Structure (SMILES) | activity, negative = inhibition | AC50 |
| --- | --- | --- |
| COc1ccc2c(c1OC)C(=O)N(C(C)C(=O)O)C2=O (stereo not given) | 9.64% | – |
| Cn1cccc1C(=O)N1CCC[C@@]2(CCN(Cc3ccc(C#N)cc3)C2)C1 | 14.1% | – |
| COc1ccc(Cc2c(N)nc(N)nc2N)cc1 | 11.5% | – |
| O=C(CCN1C(=O)C2C3C=CC(C3)C2C1=O)Nc1c(F)cccc1F (stereo not given) | -21.6% | – |
| C1CCc2nnnn2CC1 | -7.69% [at 25.6 µM] | – |
| NS(=O)(=O)c1ccc(N=Nc2c(O)c(C(=O)O)cc3ccccc23)cc1 | -28.9% [at 11.4 µM] | – |
| Cc1cc(NC(=O)CSc2nc3ccsc3c(=O)n2Cc2ccccn2)n[nH]1 | – | 28.2 µM (active) |
| Clc1ccccc1-c1nc(-c2ccncc2)no1 | -19.4% [at 11.4 µM] | – |
| CC(C)C(NC(=O)C1CCCCC1)C(=O)NC1CCN(Cc2ccccc2)CC1 (stereo not given) | 7.86% | – |
| OC(COc1ccc(OCC(O)CN2CCCCCC2)cc1)CN1CCCCCC1 (stereo not given) | -0.623% | – |
| C[n+]1cn(CC(O)COCc2ccccc2)c2ccccc21 (stereo not given) | -6.25% | – |
| COc1ccc(NC(=O)C(c2ccc(OC)cc2)N(C)C(=O)CNC(C)=O)cc1 (stereo not given) | -6.03% | – |
| NCCS | -13.1% | – |
| CCOC(=O)c1c2c(n3ccccc13)C(=O)c1ccccc1C2=O | -20.1% [at 11.4 µM] | – |
| COc1cccc(Nc2ncc3nc(-c4cn(C)c5ccccc45)c(=O)n(CCC#N)c3n2)c1 | -6.19% | – |
| Cc1cccc(CNc2nc(-c3ccoc3)nc3ccccc23)c1 | -6.69% [at 2.29 µM] | – |
| CCOC(=O)CSc1n[nH]c(-c2cccnc2)n1 | 0.887% | – |
| CCNc1ncc2nc(-c3cccs3)c(=O)n(CCc3ccccc3)c2n1 | -4.57% | – |
| COc1ccccc1NC(=O)CN1CCN(c2ccccc2F)CC1 | – | 5.01 µM (active) |
| O=C1C[C@@H](O)[C@@H](O)[C@H]2[C@@H]3C(=O)N(C4CCCCC4)C(=O)[C@@H]3CC[C@H]12 | 14.6% [at 11.4 µM] and -0.457% [at 11.4 µM] and -8.99% [at 11.4 µM] | – |
| CCNc1ncc2nc(-c3cn(C)c4ccccc34)c(=O)n(Cc3cccc(OC)c3)c2n1 | -16.9% | – |
